Laboratory results reported in article PMC7862700, “An all-to-all approach to the identification of sequence-specific readers for epigenetic DNA modifications on cytosine”.

Assays:
Test in all cases: DAPPL (digital affinity profiling via proximity ligation, sequencing); 10 mM Tris-HCl pH 7.5, 50 mM NaCl, 1 mM DTT, 4% glycerol, room temperature, 30 min; GST-TFs on glutathione beads, 16-mer random dsDNA library, 0.1% formaldehyde crosslink after washing; high values mean tight binding
Details in all cases: protein: recombinant; tags: N-terminal GST; dsDNA, one strand shown
FLI1 = target: T1, FLI1 (Homo sapiens, UniProt Q01543 1-452)
T1 sequence: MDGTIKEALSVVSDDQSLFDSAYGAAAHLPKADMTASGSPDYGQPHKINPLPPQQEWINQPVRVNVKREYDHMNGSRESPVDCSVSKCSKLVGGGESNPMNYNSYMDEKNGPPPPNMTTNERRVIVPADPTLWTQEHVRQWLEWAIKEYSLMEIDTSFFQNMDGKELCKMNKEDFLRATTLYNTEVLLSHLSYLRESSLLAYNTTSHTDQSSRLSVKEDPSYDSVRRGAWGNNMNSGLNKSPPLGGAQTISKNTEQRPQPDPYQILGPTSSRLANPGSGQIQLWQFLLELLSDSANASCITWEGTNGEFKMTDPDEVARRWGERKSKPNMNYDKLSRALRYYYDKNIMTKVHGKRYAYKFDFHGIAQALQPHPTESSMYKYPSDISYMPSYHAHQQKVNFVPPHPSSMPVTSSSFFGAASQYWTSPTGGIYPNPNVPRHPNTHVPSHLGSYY
Method in brief: (§1)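 Each value of binding signal is a hexamer's read frequency for a factor divided by the same hexamer's frequency in the tag-only sample. Barcoded, bead-captured GST fusions of human transcription factors made in yeast were pooled with that sample and incubated with 200 nmole of a random double-stranded 16-mer DNA library in Tris/NaCl/DTT/glycerol buffer at room temperature for 30 min. Washing, 0.1% formaldehyde crosslinking, proximity ligation, PCR and Illumina NextSeq500 sequencing followed.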

ELK1 = target: T2, ELK1 (Homo sapiens, UniProt P19419 1-428)
T2 sequence: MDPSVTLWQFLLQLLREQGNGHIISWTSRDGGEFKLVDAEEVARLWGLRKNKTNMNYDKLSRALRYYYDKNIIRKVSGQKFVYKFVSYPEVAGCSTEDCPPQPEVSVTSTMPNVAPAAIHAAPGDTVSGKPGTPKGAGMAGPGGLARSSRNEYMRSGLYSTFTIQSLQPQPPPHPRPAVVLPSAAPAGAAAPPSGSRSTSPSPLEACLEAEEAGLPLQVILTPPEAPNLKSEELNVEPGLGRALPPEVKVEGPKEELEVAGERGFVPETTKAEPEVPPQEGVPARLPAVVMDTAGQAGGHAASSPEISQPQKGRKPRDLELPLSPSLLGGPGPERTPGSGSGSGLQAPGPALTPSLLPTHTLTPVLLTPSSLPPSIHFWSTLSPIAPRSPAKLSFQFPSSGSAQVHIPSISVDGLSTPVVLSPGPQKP
Method in brief: as §1

GABPA = target: T3, GABPA (Homo sapiens, UniProt Q06546 1-454)
T3 sequence: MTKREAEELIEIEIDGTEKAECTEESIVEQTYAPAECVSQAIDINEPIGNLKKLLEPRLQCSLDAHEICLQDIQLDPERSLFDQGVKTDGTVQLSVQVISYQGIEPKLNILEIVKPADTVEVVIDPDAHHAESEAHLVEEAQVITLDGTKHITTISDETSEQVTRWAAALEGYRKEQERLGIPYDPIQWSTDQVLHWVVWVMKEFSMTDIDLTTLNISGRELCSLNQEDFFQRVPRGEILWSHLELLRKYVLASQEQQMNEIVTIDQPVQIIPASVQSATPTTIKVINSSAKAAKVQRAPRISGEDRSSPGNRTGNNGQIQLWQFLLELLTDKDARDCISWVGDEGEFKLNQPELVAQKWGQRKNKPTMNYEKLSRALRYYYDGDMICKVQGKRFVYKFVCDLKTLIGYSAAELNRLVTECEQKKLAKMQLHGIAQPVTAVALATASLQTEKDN
Method in brief: as §1

ERG = target: T4, ERG (Homo sapiens, UniProt P11308 1-479)
T4 sequence: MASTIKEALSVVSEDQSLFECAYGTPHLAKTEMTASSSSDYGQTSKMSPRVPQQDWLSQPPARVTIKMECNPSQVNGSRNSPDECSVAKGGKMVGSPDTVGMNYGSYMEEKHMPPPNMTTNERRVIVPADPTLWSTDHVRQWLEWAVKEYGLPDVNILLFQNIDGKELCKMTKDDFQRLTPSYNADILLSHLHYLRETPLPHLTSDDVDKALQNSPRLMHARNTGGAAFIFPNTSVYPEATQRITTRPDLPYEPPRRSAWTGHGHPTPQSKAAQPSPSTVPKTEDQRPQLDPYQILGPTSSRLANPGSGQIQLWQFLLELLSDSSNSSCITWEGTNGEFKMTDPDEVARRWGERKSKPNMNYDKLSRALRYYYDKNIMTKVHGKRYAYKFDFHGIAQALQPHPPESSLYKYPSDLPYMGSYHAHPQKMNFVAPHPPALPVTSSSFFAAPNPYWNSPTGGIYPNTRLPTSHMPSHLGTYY
Method in brief: as §1

ELF1 = ELF1 (Homo sapiens, UniProt P32519 1-619)
Method in brief: as §1

EHF = target: T5, EHF (Homo sapiens, UniProt Q9NZC4 1-300)
T5 sequence: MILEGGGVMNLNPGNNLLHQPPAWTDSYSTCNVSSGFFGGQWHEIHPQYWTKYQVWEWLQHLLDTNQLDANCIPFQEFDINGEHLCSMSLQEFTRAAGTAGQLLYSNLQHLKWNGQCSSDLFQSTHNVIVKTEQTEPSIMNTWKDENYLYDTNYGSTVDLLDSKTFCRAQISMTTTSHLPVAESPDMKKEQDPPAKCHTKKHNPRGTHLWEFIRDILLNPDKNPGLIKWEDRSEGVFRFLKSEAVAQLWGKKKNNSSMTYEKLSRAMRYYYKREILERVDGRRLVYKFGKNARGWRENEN
Method in brief: as §1

SPI1 = SPI1 (Homo sapiens, UniProt P17947 1-270)
Method in brief: as §1

SPIB = SPIB (Homo sapiens, UniProt Q01892 1-262)
Method in brief: as §1

ELK3 = target: T6, ELK3 (Homo sapiens, UniProt P41970 1-407)
T6 sequence: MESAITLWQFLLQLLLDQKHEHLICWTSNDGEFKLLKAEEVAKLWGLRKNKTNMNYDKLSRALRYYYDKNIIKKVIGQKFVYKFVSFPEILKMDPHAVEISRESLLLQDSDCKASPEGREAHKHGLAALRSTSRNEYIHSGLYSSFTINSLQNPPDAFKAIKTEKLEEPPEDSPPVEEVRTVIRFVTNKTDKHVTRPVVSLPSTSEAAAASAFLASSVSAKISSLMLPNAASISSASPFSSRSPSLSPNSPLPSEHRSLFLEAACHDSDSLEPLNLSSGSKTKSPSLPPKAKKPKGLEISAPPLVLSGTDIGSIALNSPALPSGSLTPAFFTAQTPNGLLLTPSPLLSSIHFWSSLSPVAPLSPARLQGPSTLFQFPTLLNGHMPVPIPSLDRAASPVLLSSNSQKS
Method in brief: as §1

Chain of ELF1 (P32519 whole entry): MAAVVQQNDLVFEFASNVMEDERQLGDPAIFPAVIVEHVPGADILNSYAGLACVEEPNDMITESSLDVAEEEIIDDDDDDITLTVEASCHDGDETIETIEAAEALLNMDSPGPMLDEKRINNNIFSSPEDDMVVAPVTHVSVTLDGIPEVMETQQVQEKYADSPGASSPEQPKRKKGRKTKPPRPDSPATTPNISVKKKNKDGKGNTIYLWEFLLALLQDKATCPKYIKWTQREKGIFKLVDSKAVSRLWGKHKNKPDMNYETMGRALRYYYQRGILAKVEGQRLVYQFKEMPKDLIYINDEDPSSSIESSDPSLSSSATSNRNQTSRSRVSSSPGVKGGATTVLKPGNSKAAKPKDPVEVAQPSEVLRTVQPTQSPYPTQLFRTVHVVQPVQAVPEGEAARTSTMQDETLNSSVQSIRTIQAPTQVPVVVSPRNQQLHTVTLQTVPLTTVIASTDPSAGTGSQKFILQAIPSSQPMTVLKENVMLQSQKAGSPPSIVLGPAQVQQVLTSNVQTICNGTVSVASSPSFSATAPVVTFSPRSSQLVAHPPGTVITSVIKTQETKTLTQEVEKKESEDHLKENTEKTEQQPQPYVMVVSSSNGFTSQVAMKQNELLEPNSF
Chain of SPIB (Q01892 whole entry): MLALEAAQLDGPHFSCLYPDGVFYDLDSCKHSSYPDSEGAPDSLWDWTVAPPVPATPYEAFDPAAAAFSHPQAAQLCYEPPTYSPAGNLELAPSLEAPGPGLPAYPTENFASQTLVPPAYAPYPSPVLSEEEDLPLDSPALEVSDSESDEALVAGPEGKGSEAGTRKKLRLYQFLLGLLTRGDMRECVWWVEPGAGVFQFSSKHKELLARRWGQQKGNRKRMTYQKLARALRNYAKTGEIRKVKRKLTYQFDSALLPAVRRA

Sequence	binding signal (FLI1)	binding signal (ELK1)	binding signal (GABPA)	binding signal (ERG)	binding signal (ELF1)	binding signal (EHF)	binding signal (SPI1)	binding signal (SPIB)	binding signal (ELK3)
GTTAAG	1.04 fold enrichment (6-mer frequency, TF over GST control)	1.12 fold enrichment (6-mer frequency, TF over GST control)	1.07 fold enrichment (6-mer frequency, TF over GST control)	1.05 fold enrichment (6-mer frequency, TF over GST control)	1.04 fold enrichment (6-mer frequency, TF over GST control)	1.01 fold enrichment (6-mer frequency, TF over GST control)	1.01 fold enrichment (6-mer frequency, TF over GST control)	1.02 fold enrichment (6-mer frequency, TF over GST control)	1.05 fold enrichment (6-mer frequency, TF over GST control)
CGTCCT	1.28 fold enrichment (6-mer frequency, TF over GST control)	1.44 fold enrichment (6-mer frequency, TF over GST control)	1.32 fold enrichment (6-mer frequency, TF over GST control)	1.41 fold enrichment (6-mer frequency, TF over GST control)	1.3 fold enrichment (6-mer frequency, TF over GST control)	1.37 fold enrichment (6-mer frequency, TF over GST control)	1.42 fold enrichment (6-mer frequency, TF over GST control)	1.38 fold enrichment (6-mer frequency, TF over GST control)	1.47 fold enrichment (6-mer frequency, TF over GST control)
CATTCG	1.25 fold enrichment (6-mer frequency, TF over GST control)	1.11 fold enrichment (6-mer frequency, TF over GST control)	1.17 fold enrichment (6-mer frequency, TF over GST control)	1.21 fold enrichment (6-mer frequency, TF over GST control)	1.28 fold enrichment (6-mer frequency, TF over GST control)	1.08 fold enrichment (6-mer frequency, TF over GST control)	1.26 fold enrichment (6-mer frequency, TF over GST control)	1.15 fold enrichment (6-mer frequency, TF over GST control)	1.24 fold enrichment (6-mer frequency, TF over GST control)
CTCAGC	1.15 fold enrichment (6-mer frequency, TF over GST control)	1.22 fold enrichment (6-mer frequency, TF over GST control)	1.38 fold enrichment (6-mer frequency, TF over GST control)	1.24 fold enrichment (6-mer frequency, TF over GST control)	1.3 fold enrichment (6-mer frequency, TF over GST control)	1.28 fold enrichment (6-mer frequency, TF over GST control)	1.23 fold enrichment (6-mer frequency, TF over GST control)	1.35 fold enrichment (6-mer frequency, TF over GST control)	1.12 fold enrichment (6-mer frequency, TF over GST control)
TTGCTG	1.25 fold enrichment (6-mer frequency, TF over GST control)	1.13 fold enrichment (6-mer frequency, TF over GST control)	1.21 fold enrichment (6-mer frequency, TF over GST control)	1.13 fold enrichment (6-mer frequency, TF over GST control)	1.29 fold enrichment (6-mer frequency, TF over GST control)	1.25 fold enrichment (6-mer frequency, TF over GST control)	1.18 fold enrichment (6-mer frequency, TF over GST control)	1.28 fold enrichment (6-mer frequency, TF over GST control)	1.33 fold enrichment (6-mer frequency, TF over GST control)
TGCCAT	1.11 fold enrichment (6-mer frequency, TF over GST control)	1.06 fold enrichment (6-mer frequency, TF over GST control)	1.26 fold enrichment (6-mer frequency, TF over GST control)	1.21 fold enrichment (6-mer frequency, TF over GST control)	1.1 fold enrichment (6-mer frequency, TF over GST control)	1.21 fold enrichment (6-mer frequency, TF over GST control)	1.17 fold enrichment (6-mer frequency, TF over GST control)	1.16 fold enrichment (6-mer frequency, TF over GST control)	1.12 fold enrichment (6-mer frequency, TF over GST control)
